Laboratory results as given in the supplement of paper PMC10338343.
± gives the standard deviation.

test system: MILI (PIWIL2) piRISC loaded with piRNA #1 (26 nt); test: pre-steady-state target cleavage rate (min^-1); guide: piRNA #1 5'p-UGAGGUAGUAGGUUGUAUAGUAUCCA; MIWI and MILI are mouse PIWI proteins and EfPiwi is from a freshwater sponge; tags in brackets are library labels; higher = faster piRNA-guided slicing of the target; settings: auxiliary factor: 500 nM mouse GTSF1
Outline: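 Three pooled Cleave-'n-Seq trials supplied the data, with k3 capped at 0.0001 min^-1. In each, […] transcribed, DNA-blocked target RNA library and 1 nM active affinity-purified piRISC with one synthetic guide reacted in HEPES–potassium acetate buffer at 33 °C for 0–8 or 0–960 min, with or without 500 nM GTSF1 partner protein. Uncleaved targets were sequenced and normalised to depth and to weakly complementary targets. A burst-and-steady-state fit provided the pre-steady-state cleavage rate.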
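Further: 1 nM active piRISC with 0.1 nM target library at 33 °C single turnover.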

Sequence | pre-steady-state target cleavage rate
GGAGACCUAACUAUACAACCUACUUGCUCA | 0.18 ± 0.062
GGAGACCUAUGAAUACAAGCUACUAGCUCA | 0.00622 ± 0.0027
GGAGACCUAUGUAUACAAGCUUCUACCUCA | 0.0107 ± 0.0027
GGAGACCUAUCAAUACAACCUACUAGCUCA | 0.0299 ± 0.0076
GGAGACCUUACUAUACAACCUACGUACCUCA | 0.0918 ± 0.0092
GGAGAGGAUACUAUACUACCUACUACGUCA | 0.0806 ± 0.01
GGAGACCUAACUAUACAACCGUACUACCUCA | 0.00506 ± 0.005
GGAGACCUAUGAUUACAUCCUACUACCUCA | 0.0102 ± 0.0027
GGAGACCUAUGAUAAAACCUACUACCUCA | 0.00798 ± 0.0023
GGAGAGGAUACUAUACAACCUACUACCAUCA | 0.0616 ± 0.0087
GGAGACCUAUGAUAUCAACCUACCUACCUCA | 0.00604 ± 0.0032
GGAGACCUAUCUAUACAUCCUACAACCUCA | 0.165 ± 0.014
GGAGACCUAUGAAUACAACCUACUACCUCCA | 0.0129 ± 0.0043
GGAGACCUAUGAUAACAACCUACUACCUCA [g2:g16:cont:t1A] | 0.00406 ± 0.003
GGAGACCUAUCUAUACAUCCUACUACCACA | 0.209 ± 0.025
GGAGACCUAUCUAAACAACCUACAACCUCA | 0.0563 ± 0.0063
GGAGACCUAACUAAACAACGUACUACCUCA | 0.00971 ± 0.005
GGAGUGGAUACUUUACAACCUACUACCUGA | 0.0844 ± 0.011
GGAGACCUAUGUUUACAACCUUCUACCUCA | 0.00358 ± 0.0029
GGAGACCUAUCUAUACAACCUACCUACCUCA | 0.0519 ± 0.0097

Sequence | pre-steady-state target cleavage rate
GGAGACCUUACUAUAGUUCCUACUACCUCA | 0.113 ± 0.0093
GGAGACCUUAGUAUACAUCCUACUACCUCA | 0.126 ± 0.018
GGAGACCAUACUAAACAACCUACAACCUCA | 0.117 ± 0.016
GGAGACCUAACUAUUCAUCCUACUACCUCA | 0.322 ± 0.043
GGAGACCUAUGAAUACAACCUACUACCACA | 0.00626 ± 0.0028
GGAGACCUAUGAUAUGAACCUACUACACUCA | < 0.0001
GGAGACCUAUGAUAUCACCUACUACCUCA | 0.00625 ± 0.0026
GGAGACCAUACUAUACAACCUAACUACCUCA | 0.0248 ± 0.0049
GGAGACCUAUGAUUACAACCUACUACCAUCA | 0.00378 ± 0.0028
GGAGACCUAUCUAUACAACCAAGUACCUCA | 0.00317 ± 0.0031
GGAGACCUUACUAUACUACGUACUACCUCA | 0.0307 ± 0.0046
GGAGACCUAUGAUUACAACGUACUACCACA | 0.00319 ± 0.0028
GGAGACGAUACUUUAGAACCUACUACCUCA | 0.16 ± 0.01
GGAGUGGAACUAUACAACCUACUACCUCA | 0.159 ± 0.011
GGAGACCUAUGUAUACAUCCUACUACCUCA | 0.124 ± 0.012
GGAGUGGAUACUAUACAUCCUACAACCUCA | 0.165 ± 0.014
GGAGACCAUACUAUUCAACCUACUACGUCA | 0.0881 ± 0.013
GGAGACCUAUGUAUACAACCUUCUACCACA | 0.00445 ± 0.0026
GGAGACCAUACUAUACAACCUAUACCUCA | 0.016 ± 0.0051
GGAGACCUAUGAAUACAACCUACUACACUCA | 0.00526 ± 0.0026
